Type in all cases: functional
The target in test [1] is Solute carrier family 2, facilitated glucose transporter member 1 (Homo sapiens) (UniProt P11166). The test can be described thus: ST_JUDE_LEISH: Cytotoxicity at 2uM final concentration against transgenic Leishmania Mexicana promastigotes LmGLUT1 that are glucose transport deficient and complemented with the human glucose transporter GLUT1. Activity is measured by DNA content using SYBR green in vitro.

For test [2], the target named is Hexose transporter 1 (Plasmodium falciparum) (UniProt O97467). Description: ST_JUDE_LEISH: Cytotoxicity at 2uM final concentration against transgenic Leishmania Mexicana promastigotes LmPfHT that are glucose transport deficient and complemented with the Plasmodium falciparum hexose transporter. Activity is measured by DNA content using SYBR green in vitro.
The target in test [3] is Glucose transporter (Leishmania mexicana) (UniProt O61059). Description: ST_JUDE_LEISH: Cytotoxicity at 2uM final concentration against transgenic Leishmania Mexicana promastigotes LmGT2 that are glucose transport deficient and complemented with the L. Mexicana glucose transporter 2. Activity is measured by DNA content using SYBR green in vitro.

Usually inhibition stands for the relative decrease from the control value, in per cent.

Chain of Solute carrier family 2, facilitated glucose transporter member 1 (Homo sapiens) (P11166 whole entry): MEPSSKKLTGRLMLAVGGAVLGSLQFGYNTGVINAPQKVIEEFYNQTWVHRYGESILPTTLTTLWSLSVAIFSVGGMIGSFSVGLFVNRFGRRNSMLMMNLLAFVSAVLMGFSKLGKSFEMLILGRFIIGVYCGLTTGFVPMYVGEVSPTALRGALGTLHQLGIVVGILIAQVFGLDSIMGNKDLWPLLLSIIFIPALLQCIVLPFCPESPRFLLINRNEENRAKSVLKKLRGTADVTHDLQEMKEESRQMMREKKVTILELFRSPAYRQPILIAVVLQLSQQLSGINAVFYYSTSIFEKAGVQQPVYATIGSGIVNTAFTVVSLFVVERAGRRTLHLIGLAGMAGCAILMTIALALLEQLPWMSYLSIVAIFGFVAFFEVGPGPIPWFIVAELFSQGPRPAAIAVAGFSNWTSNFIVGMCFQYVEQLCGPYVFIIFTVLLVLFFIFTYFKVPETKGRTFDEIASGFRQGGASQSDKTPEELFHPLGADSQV

With `CCn1cnc2c(N3CCCC3=O)cc(C(=O)N[C@@H](Cc3ccccc3)[C@H](O)CNC3CCCCC3)cc21`, the inhibition came to 2% in test [1], 1.91% in test [2] and 2.63% in test [3].
With `CCNc1cc(C(=O)N[C@@H](Cc2ccccc2)[C@H](O)CNC23CCC(CC2)C3)cc(N2CCCCS2(=O)=O)c1`, the inhibition in test [1] is 0.79%; in test [2] it was -1.58%; in test [3] it was 3.19%.
As to `COc1ccccc1CCNc1nc(C)cc(NCCC(=O)Nc2ccccc2)n1`, the inhibition in test [1] was 1.82%; in test [2], 2.34%; in test [3], 1.43%.
The like results for `COc1ccc(CNCc2cccc(-c3ccc(-c4nc5ccccc5[nH]4)s3)c2)cc1` were, in that order, 5.19%, 3.24% and 2.44%.
With `Cc1cc(C)c(CON2C(=N)N=C(N)NC2(C)C)cc1C`, the values for the inhibition in test [1], in test [2] and in test [3] were -0.51%, -0.15% and -0.63%, respectively.
As for `CCCCCn1c(Sc2ccc(C#N)c([N+](=O)[O-])c2)nnc1-c1cccc(Cl)c1`, the inhibition was 5.58% in test [1], 6.17% in test [2] and -0.77% in test [3].
Take `COc1ccc(CN2CCC(N3CC(c4ccccc4)(c4ccccc4)OCC3=O)C2)c(O)c1` (stereo not drawn): the inhibition was -1.54% in test [1], -0.28% in test [2] and -1.56% in test [3].
Consider `CN(C)c1ccc(-c2csc(C(=O)NCC3CCN(Cc4ccc(C(C)(C)C)cc4)C3)c2)cc1` (stereo not drawn), for which the figures for the inhibition in test [1], in test [2] and in test [3] were -1.07%, -1.85% and -1.57%, respectively.
For `O=S(=O)(NCCN1CCCC1)c1ccc(-c2cccc(CNC3Cc4ccccc4C3)c2)s1` the same measures were 13.9%, 13.6% and 5.84%.
Take `CN1CCCCC1CCc1cc(C(=O)Nc2ccc(-c3ccc(O)cc3)cc2)ccc1O` (stereo not drawn): the inhibition in test [1] was 1.7%; in test [2], 1.76%; in test [3], -0.5%.
`O=C(Nc1cc(C(F)(F)F)cc(C(F)(F)F)c1)Nc1cc(C(F)(F)F)cc(C(F)(F)F)c1`: the inhibition in test [1] was 1.91%; in test [2], 4.29%; in test [3] it was 3.86%.
The like results for `O=S(=O)(NC1CCN(c2ccnc3cc(Cl)ccc23)C1)c1cccc(F)c1` (stereo not drawn) were, in that order, 10.1%, 9.98% and 11.4%.
As for `Cc1ccccc1C1CCN(c2ncc(C(=O)NC3CC3)cc2Cl)CC1`, the inhibition in test [1] was -1.43%; in test [2], 5.9%; in test [3], 2.12%.
The like results for `CCC(NCc1ccc(-c2cncc(C(=O)NCC(C)C)c2)cc1)c1ccccc1` (stereo not drawn) were, in that order, 7.89%, 7.18% and 8.76%.
On to `Cc1cc(NC(=O)Nc2ccc(N(C)C)cc2)c2cc(Cl)ccc2n1`, for which the inhibition in test [1] amounted to 1.15%; in test [2], 0.69%; in test [3], 0.88%.
Take `COc1ccc(NC(=O)[C@H](CC(C)C)Nc2cc(C)nc(NCC3CCCCC3)n2)cc1`: the figures for the inhibition in test [1], in test [2] and in test [3] were 3.07%, 2.78% and 0.83%, respectively.
In the case of `Cc1cccc2nc(-c3ccc(-c4cccc(CN5CCN(c6ccncc6)CC5)c4)s3)[nH]c12`, the inhibition in test [1] amounted to 4.03%; in test [2] it was 2.05%; in test [3], 0.33%.
Regarding `CCc1c(C)nc(-n2nc(C)cc2NC(=O)c2ccc(OC)cc2OC)[nH]c1=O`, the values for the inhibition in test [1], in test [2] and in test [3] were 30.4%, 31.7% and 8.75%, respectively.
For `CON=Cc1ccn(-c2ccc(O)c3c2C[C@H]2C[C@H]4[C@H](N(C)C)C(O)=C(C(N)=O)C(=O)[C@@]4(O)C(O)=C2C3=O)c1`, the inhibition was 5.15% in test [1], 4.25% in test [2] and 4.92% in test [3].
For `O=C(Nc1nc2cc(S(=O)(=O)NCc3ccc(Cl)c(Cl)c3)ccc2n1CCCN1CCCC1)c1ccc(Cl)cc1`, the results for the inhibition in test [1], in test [2] and in test [3] were 1.48%, 1.6% and 3.04%, respectively.
In the case of `c1ccc(CNc2cc(-c3ccccn3)nc(-c3ccccn3)n2)cc1`, the inhibition in test [1] was 24.5%; in test [2], 4.72%; in test [3], 8.35%.
Take `Cc1nc(C)c(-c2ccc(Oc3ccc(OC(F)(F)F)cc3)cc2)c(OC(=O)c2ccccc2)c1Cl`: the results for the inhibition in test [1], in test [2] and in test [3] were 2.27%, 3.78% and 2.37%, respectively.
For `CCN(CC)CCN(CCCc1ccc(-c2ccc(C(F)(F)F)cc2)cc1)C(=O)Cn1c(CCc2cccc(F)c2F)nc(=O)c2c1CCC2` the same measures were -2.04%, -0.48% and 6.62%.
As for `CCOc1cc(C)ccc1C1CCN(CCCCNC(=O)c2ccc(-c3ccc(C(F)(F)F)cn3)cc2)CC1`, the results for the inhibition in test [1], in test [2] and in test [3] were 10.4%, 9.74% and 7.82%, respectively.
For `Cc1cccc2nc(-c3ccc(-c4cccc(CN5CCCC5CN)c4)cc3)[nH]c12` (stereo not drawn) the same measures were 1.08%, 1.46% and 1.07%.
The like results for `O=c1[nH]ccc2nc(N[C@@H]3CCNC3)nc(Nc3ccc4c(c3)S(=O)(=O)CC4)c12` were, in that order, 5.93%, 1.38% and 4.85%.
`Nc1nonc1-c1nc2c(-c3cccc(Cl)c3)nccc2n1CCCNC(=O)Cc1ccc(Cl)cc1`: the inhibition stood at 0.7% in test [1], 0.77% in test [2] and 0.42% in test [3].
The like results for `CC(C)CCn1c(Sc2ccc(C#N)c([N+](=O)[O-])c2)nnc1-c1ccc(N(C)C)cc1` were, in that order, 0.76%, 0.92% and 0.35%.
For `COc1ccc2nc3cc(Cl)ccc3c(NCCCCNc3c4ccc(Cl)cc4nc4ccc(OC)cc34)c2c1` the same measures were 11.8%, 12.5% and 9.15%.
Regarding `Cc1ccc2c(OCCN3CCC(Cc4ccc5c(c4)NC(=O)CO5)CC3)cc(F)cc2n1`, the figures for the inhibition in test [1], in test [2] and in test [3] were 3.49%, 2.13% and 0.63%, respectively.
For `CS(=O)(=O)c1ccc(CNCc2ccc(-c3ccc(-c4nc5cc(C(F)(F)F)ccc5[nH]4)cc3)cc2)cc1` the same measures were 2.96%, 1.96% and 2.3%.

Source of the values: ChEMBL document CHEMBL3433997, “St. Jude Leishmania screening dataset” (2016).
